Among all 5,500 compounds or so, about 2,000 (36%) were called active. About 18% were inconclusive and are not listed. Cut-off read from the data, not from the text of the source: active = normalized growth mostly below about 0.91 (no sharp cut-off); inconclusive = no clear call, values can overlap the other calls; inactive = mostly above about 0.92. This is one part of the list.
Assay: chemical genetic growth profiling, strain panel (AID 1159580);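 note: tested at 20 µM; growth read once vehicle control cultures reached saturation at 30 °C; 1 = growth at the plate median or of vehicle wells; lower values mean less growth of the strain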
Details: growth OD
[1] = S. cerevisiae deletion strains, locus YAL013W, strain DEP1, active compounds read low
[2] = S. cerevisiae deletion strains, locus YBR229C, strain ROT2, active compounds read low
[3] = S. cerevisiae deletion strains, locus YDL101C, strain DUN1, active compounds read low
[4] = S. cerevisiae deletion strains, locus YDL134C, strain PPH21, active compounds read low
[5] = S. cerevisiae deletion strains, locus YDR150W, strain NUM1, active compounds read low
[6] = S. cerevisiae deletion strains, locus YEL061C, strain CIN8, active compounds read low
[7] = S. cerevisiae deletion strains, locus YGR078C, strain PAC10, active compounds read low
[8] = S. cerevisiae deletion strains, locus YHR030C, strain SLT2, active compounds read low
[9] = S. cerevisiae deletion strains, locus YHR087W, strain rtc3, active compounds read low
[10] = S. cerevisiae deletion strains, locus YJL187C, strain SWE1, active compounds read low
[11] = S. cerevisiae deletion strains, locus YJR043C, strain POL32, active compounds read low
[12] = S. cerevisiae deletion strains, locus YJR075W, strain HOC1, active compounds read low
[13] = S. cerevisiae deletion strains, locus YKL190W, strain CNB1, active compounds read low
[14] = S. cerevisiae deletion strains, locus YLR039C, strain RIC1, active compounds read low
[15] = S. cerevisiae deletion strains, locus YLR058C, strain SHM2 (second series), active compounds read low
[16] = S. cerevisiae deletion strains, locus YLR085C, strain ARP6, active compounds read low
[17] = S. cerevisiae deletion strains, locus YLR262C, strain YPT6, active compounds read low
[18] = S. cerevisiae deletion strains, locus YML094W, strain GIM5, active compounds read low
[19] = S. cerevisiae deletion strains, locus YMR219W, strain ESC1, active compounds read low
[20] = S. cerevisiae deletion strains, locus YMR263W, strain SAP30, active compounds read low
[21] = S. cerevisiae deletion strains, locus YMR307W, strain GAS1, active compounds read low
[22] = S. cerevisiae deletion strains, locus YNL153C, strain GIM3, active compounds read low
[23] = S. cerevisiae deletion strains, locus YNL298W, strain CLA4 (second series), active compounds read low
[24] = S. cerevisiae deletion strains, locus YNL322C, strain KRE1, active compounds read low
[25] = S. cerevisiae deletion strains, locus YNR030W, strain Alg12, active compounds read low
[26] = S. cerevisiae deletion strains, locus YPL055C, strain LGE1, active compounds read low
[27] = S. cerevisiae deletion strains, locus YPL241C, strain CIN2, active compounds read low
[28] = S. cerevisiae deletion strains, locus YPR135W, strain CTF4, active compounds read low
[29] = S. cerevisiae deletion strains, locus YCL061C, strain MRC1, active compounds read low
[30] = S. cerevisiae deletion strains, locus YNL128W, strain TEP1, active compounds read low

Measured: normalized growth

CSc1cc(C(F)(F)F)cc(SC)c1SC
inactive: [1] 0.993 | [2] 0.975 | [3] 0.992 | [5] 1.01 | [6] 0.987 | [7] 0.981 | [9] 0.953 | [10] 0.986 | [11] 0.988 | [12] 0.945 | [13] 0.967 | [15] 0.974 | [16] 0.958 | [18] 1.01 | [19] 0.978 | [20] 0.997 | [22] 1 | [23] 0.975 | [24] 0.969 | [25] 0.974 | [26] 0.866 | [27] 0.986 | [28] 0.909 | S. cerevisiae strains, strain wild type, active compounds read low 0.925
active: [4] 0.909 | [8] 0.678 | [14] 0.785 | [17] 0.809 | [21] 0.373

COc1cc(NC(=S)N2CCN(c3ccccc3OC)CC2)c(OC)cc1Cl
inactive: [1] 1.01 | [2] 0.992 | [29] 0.984 | [3] 1 | [4] 1.01 | [5] 0.92 | [6] 1 | [7] 1.01 | [8] 0.95 | [9] 1.01 | [10] 0.997 | [11] 0.984 | [12] 0.999 | [13] 1.02 | [14] 0.949 | [15] 1.01 | [16] 1.14 | [17] 0.962 | [18] 0.995 | [19] 1 | [20] 0.924 | [30] 1.02 | [22] 0.98 | [23] 1 | [24] 0.997 | [25] 1.01 | [26] 0.9 | [27] 0.895 | [28] 0.966

O=C(NC1CCCCC1)N1CCN(c2ncccc2C(F)(F)F)CC1
inactive: [1] 1.01 | [2] 0.994 | [29] 0.984 | [3] 0.998 | [4] 0.982 | [5] 0.978 | [6] 0.998 | [7] 1 | [8] 0.994 | [9] 1.01 | [11] 0.979 | [12] 0.99 | [13] 0.989 | [14] 1.01 | [15] 0.987 | [16] 0.996 | [17] 0.993 | [18] 1.01 | [19] 0.991 | [20] 0.988 | [21] 0.851 | [30] 0.986 | [22] 0.988 | [23] 0.986 | [24] 1 | [25] 1 | S. cerevisiae deletion strains, locus YOL006C, strain TOP1, active compounds read low 0.966 | [26] 1.01 | [27] 0.985 | [28] 1.01

COc1ccccc1N1CCN(C(=O)C(C)Nc2ccccn2)CC1 (stereo not given)
active: [27] 1.24 [resistant]
inactive: [1] 0.994 | [2] 1 | [3] 0.985 | [5] 0.986 | [6] 1.01 | [7] 0.986 | [8] 0.952 | [9] 1.01 | [10] 0.994 | [11] 1 | [12] 1.02 | [14] 0.997 | [15] 0.996 | [16] 1.04 | [17] 0.996 | [18] 0.984 | [19] 0.999 | [20] 1.04 | [21] 1.09 | [22] 1.02 | [23] 0.997 | [24] 0.999 | [25] 1 | [26] 1.01 | [28] 1

COc1ccccc1N1CCN(C(=O)C(C)c2ccc(CC(C)C)cc2)CC1 (stereo not given)
active: [8] 0.802 | S. cerevisiae deletion strains, locus YLR113W, strain HOG1, active compounds read low 0.829
inactive: S. cerevisiae deletion strains, locus YAR019C, strain CDC15, active compounds read low 0.978 | S. cerevisiae deletion strains, locus YBL105C, strain PKC1, active compounds read low 0.983 | S. cerevisiae deletion strains, locus YBR135W, strain CKS1, active compounds read low 0.978 | S. cerevisiae deletion strains, locus YBR136W, strain MEC1, active compounds read low 0.984 | S. cerevisiae deletion strains, locus YBR160W, strain CDC28, active compounds read low 0.975 | S. cerevisiae deletion strains, locus YDL017W, strain CDC7, active compounds read low 0.981 | S. cerevisiae deletion strains, locus YDL028C, strain MPS1, active compounds read low 0.97 | [3] 0.974 | S. cerevisiae deletion strains, locus YDL108W, strain KIN28, active compounds read low 0.968 | S. cerevisiae deletion strains, locus YDL132W, strain cdc53, active compounds read low 0.988 | S. cerevisiae deletion strains, locus YDL214C, strain PRR2, active compounds read low 0.932 | S. cerevisiae deletion strains, locus YDR052C, strain DBF4, active compounds read low 0.99 | S. cerevisiae deletion strains, locus YDR054C, strain cdc34, active compounds read low 0.975 | S. cerevisiae deletion strains, locus YDR226W, strain ADK1, active compounds read low 0.966 | S. cerevisiae deletion strains, locus YDR477W, strain SNF1, active compounds read low 0.921 | S. cerevisiae deletion strains, locus YER123W, strain YCK3, active compounds read low 0.923 | S. cerevisiae deletion strains, locus YER133W, strain GLC7, active compounds read low 0.954 | S. cerevisiae deletion strains, locus YFL009W, strain cdc4, active compounds read low 0.967 | S. cerevisiae deletion strains, locus YFL029C, strain CAK1, active compounds read low 0.977 | S. cerevisiae deletion strains, locus YFR003C, strain YPI1, active compounds read low 0.983 | S. cerevisiae deletion strains, locus YFR019W, strain FAB1, active compounds read low 0.947 | S. cerevisiae deletion strains, locus YFR028C, strain CDC14, active compounds read low 0.986 | S. cerevisiae deletion strains, locus YGR040W, strain KSS1, active compounds read low 0.936 | S. cerevisiae deletion strains, locus YGR052W, strain FMP48, active compounds read low 0.944 | S. cerevisiae deletion strains, locus YGR092W, strain DBF2, active compounds read low 0.938 | S. cerevisiae deletion strains, locus YHR079C, strain IRE1, active compounds read low 0.93 | S. cerevisiae deletion strains, locus YHR082C, strain KSP1, active compounds read low 0.939 | S. cerevisiae deletion strains, locus YHR205W, strain SCH9, active compounds read low 0.861 | S. cerevisiae deletion strains, locus YIL147C, strain SLN1, active compounds read low 0.981 | S. cerevisiae deletion strains, locus YJL095W, strain BCK1, active compounds read low 0.91 | S. cerevisiae deletion strains, locus YJL128C, strain PBS2, active compounds read low 0.977 | S. cerevisiae deletion strains, locus YJL157C, strain FAR1, active compounds read low 0.968 | S. cerevisiae deletion strains, locus YJR016C, strain ILV3, active compounds read low 0.983 | S. cerevisiae deletion strains, locus YJR066W, strain TOR1 (second series), active compounds read low 0.946 | S. cerevisiae deletion strains, locus YJR066W, strain TOR1, active compounds read low 0.873 | S. cerevisiae deletion strains, locus YKL048C, strain ELM1, active compounds read low 0.978 | S. cerevisiae deletion strains, locus YKL067W, strain YNK1, active compounds read low 0.933 | S. cerevisiae deletion strains, locus YKL101W, strain HSL1, active compounds read low 0.926 | S. cerevisiae deletion strains, locus YKL193C, strain SDS22, active compounds read low 0.976 | S. cerevisiae deletion strains, locus YKL203C, strain TOR2, active compounds read low 1.01 | S. cerevisiae deletion strains, locus YLR133W, strain CKI1, active compounds read low 0.943 | S. cerevisiae deletion strains, locus YLR403W, strain SFP1, active compounds read low 0.95 | S. cerevisiae deletion strains, locus YML070W, strain DAK1, active compounds read low 0.933 | S. cerevisiae deletion strains, locus YMR001C, strain CDC5, active compounds read low 0.972 | S. cerevisiae deletion strains, locus YMR205C, strain PFK2 (second series), active compounds read low 0.945 | S. cerevisiae deletion strains, locus YMR277W, strain FCP1, active compounds read low 0.966 | S. cerevisiae deletion strains, locus YNL006W, strain LST8, active compounds read low 0.964 | S. cerevisiae deletion strains, locus YNL020C, strain ARK1, active compounds read low 0.942 | S. cerevisiae deletion strains, locus YNL161W, strain CBK1, active compounds read low 0.981 | S. cerevisiae deletion strains, locus YNL183C, strain NPR1, active compounds read low 0.963 | S. cerevisiae deletion strains, locus YNL207W, strain RIO2, active compounds read low 0.983 | S. cerevisiae deletion strains, locus YNL222W, strain SSU72, active compounds read low 0.969 | S. cerevisiae deletion strains, locus YNL307C, strain MCK1 (second series), active compounds read low 0.924 | S. cerevisiae deletion strains, locus YOL078W, strain AVO1, active compounds read low 0.977 | S. cerevisiae deletion strains, locus YOL136C, strain PFK27, active compounds read low 0.909 | S. cerevisiae deletion strains, locus YOR061W, strain CKA2, active compounds read low 0.937 | S. cerevisiae deletion strains, locus YOR119C, strain RIO1, active compounds read low 0.951 | S. cerevisiae deletion strains, locus YOR231W, strain MKK1, active compounds read low 0.904 | S. cerevisiae deletion strains, locus YOR329C, strain SCD5, active compounds read low 0.98 | S. cerevisiae deletion strains, locus YPL031C, strain PHO85, active compounds read low 0.93 | S. cerevisiae deletion strains, locus YPL153C, strain RAD53, active compounds read low 0.919 | S. cerevisiae deletion strains, locus YPL204W, strain HRR25, active compounds read low 0.915 | S. cerevisiae deletion strains, locus YPL209C, strain IPL1, active compounds read low 0.981 | S. cerevisiae deletion strains, locus YPL256C, strain CLN2, active compounds read low 0.877 | S. cerevisiae deletion strains, locus YPR025C, strain CCL1, active compounds read low 0.983 | S. cerevisiae deletion strains, locus YPR106W, strain ISR1, active compounds read low 0.961 | S. cerevisiae deletion strains, locus YPR111W, strain DBF20, active compounds read low 0.95 | S. cerevisiae deletion strains, strain NNK1, active compounds read low 0.965 | S. cerevisiae deletion strains, strain TSCII, active compounds read low 0.965

Source: PubChem BioAssay AID1159580 (chemical genetic matrix, 2015)
